Source: PubChem BioAssay (NCATS)
Records with an inconclusive call do not appear. Values without a mark were called inactive. Calls of active or inactive are those of the source. Calls come from the whole dose curve.

Target: Atrial natriuretic peptide receptor 2 (Homo sapiens) (UniProt P20594)
Assay: Natriuretic polypeptide receptor (hNpr2) antagonism - Pilot subtype selectivity assay (AID 1347050)
Conditions: NPR2-expressing cells, cGMP antagonist-mode read-out; series mostly up to 38.3 µM; activity change, negative = inhibition: at the top concentration
Procedure: F. Fan, B. F. Binkowski, B. L. Butler, P. F. Stecha, M. K. Lewis, K. V. Wood, Novel genetically encoded biosensors using firefly luciferase. ACS Chem Biol 3, 346-351 (2008).
PROTOCOL TABLE (as described by Inglese J, Shamu CE and Guy RK. 2007)
SEQUENCE No. (e.g., 1, 2, 3, etc.); […] (e.g., Cells, Incubation, Reagent, etc.); VALUE and DESCRIPTION.
1. Cells. Seed 1500 HEK293 cGMP-sensor cells expressing hNpr2 per well in 4uL into Greiner 1536-well white/solid bottom high base, TC plates.
2. Incubation. Incubate plated cells at 37C in 5% CO2, 95% RH overnight.
3. Reagent. Add 1uL per well GloSensor reagent from Promega (2% final concentration) or CO2 independent media vehicle control to respective columns of Greiner 1536-well plates.
4. Incubation. Incubate plated cells at ambient temperature for 2 h., protect from light.
5. Compounds. Library compounds and DMSO vehicle control added at 23nL per well, transferred by Pin Tool.
6. Incubation. Incubate plated cells for 30 min. at ambient temperature, protect from light.
7. Detector. GloSensor baseline pre-read luminescence measured using CCD-based camera (Viewlux).
8. Compound. Add 1uL of hNppC peptide to 1 nM final concentration to stimulate hNpr2 or CO2 independent media as vehicle control.
9. Incubation. Incubate treated cells at ambient temperature for 20 min., protect from light.
10. Detector. GloSensor post-hNppC luminescence measured using CCD-based camera (Viewlux).
NOTES (numbers refer to Sequence numbers above)
1. HEK293 cells expressing hNpr2 and GIP/pGS-40F were grown to 85-95% confluence (48-72 h) in T175 culture flasks (CO2 independent media supplemented with 10% FBS, 1% Pen/Strep antibiotics, and 1 ug/mL puromycin). Trypsinize and harvest cells from T175 culture flasks and filter through 40 um cell strainer. Cells counted with Invitrogen Countess (30,000,000 - 50,000,000 cells/flask). Cells diluted to a final concentration of 375 cells/uL in CO2 independent media and a Millipore multidrop used to dispense 1500 cells per well (4uL/well) into 9 x1536-well Greiner White/Solid bottom, high base tissue-culture treated (TC) plates and one Aurora 1536-well Black/Clear bottom, low base, TC plate (for visual inspection of cell health throughout the duration of the assay).
2. Cells incubated for 24 h. at 37C in 95% RH incubator with metal lid having gas-exchange holes.
3. Prepare GloSensor Reagent (Promega): Reconstitute GloSensor luciferase substrate by adding 8.2mL Hepes buffer to 250mg substrate, mix well, protect from light and stored at -80C. Prepare a fresh 12% GloSensor solution in CO2 independent supplemented plating media (see above). Mix well and store at ambient temperature, protected from light. 1uL 12% GloSensor Luciferase Reagent added (2% final concentration) to respective columns of 9 x 1536-well Greiner plate with BioRaptr, 1uL CO2 independent plating media added to respective columns as vehicle control with BioRaptr.
4. Cells incubated for 2 h. at ambient temperature, protected from light with metal lid having gas-exchange holes.
5. 23nL of LOPAC1280 library compounds (7 plates) or DMSO vehicle control transferred to 9 Greiner white/solid bottom high base, TC plates in 7 interplate 1:5 titrations (see Yasgar, A. et al. 2008) with Pintool. Two of the 9 plates are DMSO-only in compound field at beginning and end of compound library-treated plates.
6. Cells incubated for 30-50 min. at ambient temperature protected from light with metal lid having gas-exchange holes.
7. Read cellular baseline GloSensor luminescence in presence of test library compounds on the ViewLux [Exposure = 10 s.; Gain = High; Speed = Slow; and Binning = 2X.]
8. hNppC peptide agonist solution prepared at 1 mM (in H2O) stock concentration. From this a working dilution was prepared at 6 nM in CO2 Independent media. […]
% is set by controls: 0 for no effect and ±100 for the full control effect; potency is the fitted concentration of half-maximal effect.

Sequence of Atrial natriuretic peptide receptor 2 (Homo sapiens) (P20594 whole entry, looked up): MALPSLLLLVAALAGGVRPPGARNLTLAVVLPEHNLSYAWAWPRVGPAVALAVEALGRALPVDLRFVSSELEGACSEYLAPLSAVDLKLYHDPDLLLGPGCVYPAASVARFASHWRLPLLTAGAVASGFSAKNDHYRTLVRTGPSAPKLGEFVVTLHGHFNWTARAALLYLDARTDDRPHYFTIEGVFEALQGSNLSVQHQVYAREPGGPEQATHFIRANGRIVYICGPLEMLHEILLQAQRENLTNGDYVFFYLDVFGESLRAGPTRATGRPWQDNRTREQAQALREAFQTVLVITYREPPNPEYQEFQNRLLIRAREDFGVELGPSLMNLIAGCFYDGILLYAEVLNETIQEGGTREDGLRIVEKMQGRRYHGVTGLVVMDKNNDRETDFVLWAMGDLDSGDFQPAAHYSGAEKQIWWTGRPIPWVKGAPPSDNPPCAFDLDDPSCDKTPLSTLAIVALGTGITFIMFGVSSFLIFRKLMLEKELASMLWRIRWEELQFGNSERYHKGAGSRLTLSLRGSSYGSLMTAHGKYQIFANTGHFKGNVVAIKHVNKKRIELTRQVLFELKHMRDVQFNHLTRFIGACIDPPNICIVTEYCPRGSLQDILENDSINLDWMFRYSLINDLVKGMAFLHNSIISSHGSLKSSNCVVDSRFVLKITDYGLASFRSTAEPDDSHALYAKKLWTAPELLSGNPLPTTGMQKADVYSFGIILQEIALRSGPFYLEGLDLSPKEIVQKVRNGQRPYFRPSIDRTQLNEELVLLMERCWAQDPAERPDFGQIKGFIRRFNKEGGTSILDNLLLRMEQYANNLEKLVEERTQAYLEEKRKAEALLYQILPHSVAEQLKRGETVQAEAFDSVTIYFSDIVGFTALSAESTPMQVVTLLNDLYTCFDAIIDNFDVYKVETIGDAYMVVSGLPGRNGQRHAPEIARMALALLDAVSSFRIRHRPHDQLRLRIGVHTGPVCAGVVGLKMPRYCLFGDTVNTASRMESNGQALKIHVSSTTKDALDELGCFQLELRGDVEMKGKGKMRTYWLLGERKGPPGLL

Row | Compound | activity change, negative = inhibition | Potency
1 | CO/N=C(\C(=O)N[C@@H]1C(=O)N2C(C(=O)O)=C(COC(C)=O)CS[C@H]12)c1csc(N)n1 | -0.821% | –
2 | CNc1ncnc2c1ncn2[C@@H]1O[C@H](CO)[C@@H](O)[C@H]1O | -5.07% | –
3 | C[C@@H](CN1CCC(Cc2ccccc2)CC1)[C@@H](O)c1ccc(O)cc1 | 1.65% | –
4 | CN1CCC[C@H]1c1cccnc1 | 1.96% | –
5 | Oc1cc2c(cc1O)CN(C(=S)NCCc1ccc(Cl)cc1)CCC2 | -17% | –
6 | NCCSSCCN | 1% | –
7 | OCC1O[C@H](O)C(Cl)C(O)C1O (stereo not given in full) | 6.33% | –
8 | CSc1nc(N)c2ncn([C@@H]3O[C@H](COP(=O)(O)OP(=O)(O)OP(=O)(O)O)[C@@H](O)[C@H]3O)c2n1 | -5.49% | –
9 | CC(C)NC[C@@H](O)c1ccc(O)c(O)c1 | 7.72% | –
10 | Nc1nc(Nc2ccccc2)nc2c1ncn2[C@@H]1O[C@H](CO)[C@@H](O)[C@H]1O | 4.47% | –
11 | CC(=O)N[C@H](C(=O)O)C(C)(C)SN=O | 10.2% | –
12 | Cc1nc2sccn2c(=O)c1CCN1CCC(=C(c2ccccc2)c2ccc(F)cc2)CC1 | 4.13% | –
13 | NC(=S)c1ccc[n+]([C@@H]2O[C@@H](COP(=O)([O-])OP(=O)(O)OC[C@H]3O[C@@H](n4cnc5c(N)ncnc54)[C@H](OP(=O)(O)O)[C@@H]3O)C(O)C2O)c1 (stereo not given in full) | -4.1% | –
14 | CN1CC(=O)N/C1=N/C(=O)Nc1cccc(Cl)c1 | 11% | –
15 | O=C(CCCCCN1CCN(c2ccccc2-c2ccccc2)CC1)NC1CCCc2ccccc21 (stereo not given) | 0.587% | –
16 | NCCCS(=O)(=O)O | 6.38% | –
17 | O=c1[nH]c2cc(C(F)(F)F)ccc2n1-c1cc(C(F)(F)F)ccc1O | -10.3% | –
18 | CC(N)C(=O)OC(C)(C)Cc1ccc(Cl)cc1 (stereo not given) | -17.8% | –
19 | Nc1nc(Cl)nc2c1ncn2[C@@H]1O[C@H](CO)[C@@H](O)[C@H]1O | 27.4% | –
20 | CN1CCc2ccccc2Cc2[nH]c3ccccc3c2CC1 | -6.91% | –

Row | Compound | activity change, negative = inhibition | Potency
21 | CCCCC#Cc1nc(NC)c2ncn([C@@H]3O[C@H](CO)[C@@H](O)[C@H]3O)c2n1 | -5.86% | –
22 | CC(C)Cc1ccc([C@H](C)C(=O)O)cc1 | 1.61% | –
23 | COc1ccc(/C=C/C(=O)Nc2ccccc2C(=O)O)cc1OC | – | 3.69 µM (active)
24 | NCCCCCCCCCCN | 4.19% | –
25 | O=C(c1cc(O)c(O)c([N+](=O)[O-])c1)c1ccccc1F | -23.1% | –
26 | OC[C@H]1O[C@@H](n2cnc3c(NC4CCCCC4)ncnc32)[C@H](O)[C@@H]1O | -2.91% | –
27 | COc1cc2c(CCNC(C)=O)c[nH]c2cc1Cl | -0.371% | –
28 | Fc1ccc(C(OCCCc2cnc[nH]2)c2ccc(F)cc2)cc1 | -3.2% | –
29 | O=C(O)c1cc(=O)c2ccccc2[nH]1 | 5.19% | –
30 | COc1cc(C(O)CO)ccc1OS(=O)(=O)O (stereo not given) | -6.69% | –
31 | C[C@@H](NC(=O)/C(C#N)=C/c1ccc(O)c(O)c1)c1ccccc1 | -5.23% | –
32 | O=C(O)CNC(=O)C(CS)Cc1ccccc1 (stereo not given) | 7.62% | –
33 | Clc1ccc(N2CCN(Cc3cc4ccccn4n3)CC2)cc1 | -3.43% | –
34 | CCNC(=O)[C@H]1O[C@@H](n2cnc3c(N)nc(NCCc4ccc(CCC(=O)O)cc4)nc32)[C@H](O)[C@@H]1O | -7.13% | –
35 | COC1=C(OC)C(=O)c2ccccc2C1=O | 9.23% | –
36 | COc1ccc2c(c1)CCC1C2CC[C@@]2(C)C1CC[C@@H]2NCCCCCCN1C(=O)CCC1=O (stereo not given in full) | 17.5% | –
37 | NC[C@@H]1O[C@H](C23CC4CC(CC(C4)C2)C3)Cc2c1ccc(O)c2O | -27.5% | –
38 | NO | 1.01% | –
39 | CC1CN(S(=O)(=O)c2cccc3cnccc23)CCN1 (stereo not given) | -17.5% | –
40 | C[N+](C)(C)CC(=O)[O-] | 0.653% | –
